Drawing on PubChem BioAssay (EPA / NIEHS), this text covers outcome and AC50 for 20 compounds.

For orientation: AC50 means the concentration giving half of the maximal activity seen.

Test [1] in a line: TOX21_p53_BLA_p2_viability: Viability Assessment in the Tox21 HCT-116 p53 Agonism Beta-lactamase Assay, Phase 2 (AID 2283591).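 Also: compound exposure lasted 16 h at 37 °C; actives lower the ATP signal meaning cytotoxicity.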 The gist of the method: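 HCT-116 p53-bla cells (4000/well) rested 5 h at 37C, then received compounds in DMSO (217-fold dilution) for 16 h at 37C, 5% CO2. After the CCF4 read, CellTiter-Glo was added; ATP luminescence was read after 30 min at room temperature.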

In test [2] the target is Cellular tumor antigen p53 (Homo sapiens) (UniProt P04637). Briefly: TOX21_p53_BLA_p2_ratio: Tox21 HCT-116 p53 Agonism Beta-lactamase Assay, Ratio, Phase 2 (AID 2283592). In short, it runs like this: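 Plated HCT116 p53-bla cells (4000/well) received compound after 5 h, then 16 h at 37C/5% CO2. CCF4-AM added, 2 h RT. Ratio of 460 to 530 nm emission taken as the p53 reporter signal.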

Test [3] is described as follows: TOX21_p53_BLA_p3_viability: Viability Assessment in the Tox21 HCT-116 p53 Agonism Beta-lactamase Assay, Phase 3 (AID 2283593).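 Also: cells exposed to compound for 16 h before reading.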 In short, it runs like this:
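HCT-116 cells (4000/well) rested 5 h at 37C, then got DMSO compounds by pin tool (217-fold dilution) for 16 h at 37C, 5% CO2. After the bla read, CellTiter-Glo was added and luminescence read at 30 min, room temperature.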

The target in test [4] is Cellular tumor antigen p53 (Homo sapiens) (UniProt P04637). Put plainly: TOX21_p53_BLA_p3_ratio: Tox21 HCT-116 p53 Agonism Beta-lactamase Assay, Ratio, Phase 3 (AID 2283596). The gist of the method:
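Cells were seeded at 4000/well, rested 5 h at 37C, then dosed with DMSO compound solutions (217-fold dilution) for 16 h. CCF4-AM substrate was loaded for 2 h at room temperature, and the 460/530 nm emission ratio was fitted for gain of signal versus DMSO.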

Test [5] is described as follows: TOX21_p53_BLA_p4_viability: Viability Assessment in the Tox21 HCT-116 p53 Agonism Beta-lactamase Assay, Phase 4 (AID 2283597).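 Also: hits lower the luminescence signal meaning cytotoxicity.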 In short, it runs like this:
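Readout: ATP luminescence (CellTiter-Glo), measured 30 min after reagent addition at RT. The reagent followed a 2 h CCF4-AM incubation, and the cells had been exposed to compound for 16 h at 37C.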

Test [6] concerns the target Cellular tumor antigen p53 (Homo sapiens) (UniProt P04637). Briefly: TOX21_p53_BLA_p5_ratio: Tox21 HCT-116 p53 Agonism Beta-lactamase Assay, Ratio, Phase 5 (AID 2283599). The gist of the method: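 HCT-116 cells carrying a p53-inducible beta-lactamase reporter were seeded at 4000 cells/well and dosed after 5 h with compound in DMSO (217-fold dilution). After 16 h at 37C, CCF4-AM substrate was added for 2 h, and the 460/530 nm emission ratio was scored as gain-of-signal versus DMSO.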

Test [7] is described as follows: TOX21_p53_BLA_p5_viability: Viability Assessment in the Tox21 HCT-116 p53 Agonism Beta-lactamase Assay, Phase 5 (AID 2283600). The gist of the method: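 Workflow: seed 4000 cells per well, wait 5 h, add compounds (DMSO, 217-fold dilution), incubate 16 h, load CCF4-AM 2 h, add CellTiter-Glo, read luminescence after 30 min.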
In test [8] the target is Cellular tumor antigen p53 (Homo sapiens) (UniProt P04637). Put plainly: TOX21_p53_BLA_p4_ratio: Tox21 HCT-116 p53 Agonism Beta-lactamase Assay, Ratio, Phase 4 (AID 2283601). The gist of the method: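 HCT116 cells carrying an inducible beta-lactamase reporter were plated at 4000 cells/well, rested 5 h, then exposed to compounds in DMSO (217-fold dilution) for 16 h at 37C. CCF4-AM substrate was loaded 2 h at room temperature; 460/530 nm emission ratio scored gain-of-signal versus DMSO.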

Results filed as inconclusive are left out. Calls of active or inactive are those of the source. The calls were made as follows: active = hit-call score of the fitted dose curve at least 0.9, where 1 is the maximum; inconclusive = response in the unintended direction; inactive = score below 0.9.

Sequence of Cellular tumor antigen p53 (Homo sapiens) (P04637 whole entry, looked up): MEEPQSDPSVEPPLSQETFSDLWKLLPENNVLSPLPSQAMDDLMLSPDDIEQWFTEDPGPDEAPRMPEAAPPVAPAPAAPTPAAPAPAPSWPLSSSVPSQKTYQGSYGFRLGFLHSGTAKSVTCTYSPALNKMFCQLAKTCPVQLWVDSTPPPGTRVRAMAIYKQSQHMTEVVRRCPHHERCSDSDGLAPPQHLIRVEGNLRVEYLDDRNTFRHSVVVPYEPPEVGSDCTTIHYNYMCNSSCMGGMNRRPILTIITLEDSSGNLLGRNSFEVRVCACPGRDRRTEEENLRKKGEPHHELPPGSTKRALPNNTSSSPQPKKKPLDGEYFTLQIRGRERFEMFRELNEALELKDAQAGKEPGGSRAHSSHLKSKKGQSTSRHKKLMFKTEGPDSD

For the compound `CC1(C)C[C@@H]1C(=O)N/C(=C\CCCCSC[C@H](N)C(=O)O)C(=O)O`, the result in test [1], in test [2], in test [3], in test [4], in test [5] and in test [6] was inactive. The compound was called inactive in test [7] and in test [8].

`CC[C@H](C)COC(=O)/C=C/c1ccc(N=Cc2ccc(OC)cc2)cc1`: the AC50 in test [1] is 43.5 µM (active); in test [2], 87.2 µM (active); in test [5] it was 46 µM (active); in test [8], 84.4 µM (active). The outcome in test [3], in test [4], in test [6] and in test [7] was inactive.

Consider `COc1ccc(S(=O)(=O)Nc2nnc(CC(C)C)s2)cc1`, for which the call in test [1], in test [2], in test [3], in test [4], in test [5] and in test [6] was inactive. For the same compound, the outcome in test [7] and in test [8] was inactive.

Turning to `CNCC[C@H](Oc1cccc2ccccc12)c1cccs1`, the AC50 is 35.4 µM (active) in test [1], 43.5 µM (active) in test [2], 35.4 µM (active) in test [5] and 43.7 µM (active) in test [8]. Further, the compound was classed as inactive in test [3], in test [4], in test [6] and in test [7].

Regarding `CCCCCCCCCCCCCC[N+](C)(C)Cc1ccccc1`, the compound was called inactive in test [1], in test [2], in test [3], in test [4] and in test [7]. The concentration at half-maximal activity (AC50) in test [5] was 27.9 µM (active); in test [6] it was 40.8 µM (active); in test [8], 43.7 µM (active).

With `C(=C\c1ccccc1)/CN1CCN(C(c2ccccc2)c2ccccc2)CC1`, the compound was classed as inactive in test [1], in test [2], in test [3], in test [4], in test [5] and in test [6]. In addition, the compound was called inactive in test [7] and in test [8].

`CC[C@@]1(O)C(=O)OCc2c1cc1n(c2=O)Cc2cc3c([N+](=O)[O-])cccc3nc2-1`: the compound was called inactive in test [1] and in test [7]. Further, the AC50 in test [2] is 0.124 µM (active); in test [3], 0.685 µM (active); in test [4], 0.172 µM (active); in test [5], 0.654 µM (active); in test [6] it was 0.166 µM (active); in test [8] it was 0.166 µM (active).

Regarding `CC(C)C[C@H](NC(=O)CNC(=O)[C@H](Cc1ccc(O)cc1)NC(=O)[C@H](CO)NC(=O)[C@H](Cc1c[nH]c2ccccc12)NC(=O)[C@H](Cc1cnc[nH]1)NC(=O)[C@@H]1CCC(=O)N1)C(=O)N[C@@H](CCCN=C(N)N)C(=O)N1CCC[C@H]1C(=O)NCC(N)=O` (stereo in doubt), the call in test [1], in test [2], in test [3], in test [4], in test [5] and in test [6] was inactive. The compound was classed as inactive in test [7] and in test [8].

`O=C(Nc1ccc(Oc2ccc(Cl)cc2)c(Cl)c1)c1cc(I)cc(I)c1O`: the AC50 in test [1] was 4.23 µM (active); in test [2] it was 4.05 µM (active); in test [3] it was 2.64 µM (active); in test [4] it was 3.93 µM (active); in test [5], 2.3 µM (active); in test [6], 10.2 µM (active). Besides, in test [8], the concentration at half-maximal activity (AC50) was 8.12 µM (active). Further, the result in test [7] was inactive.

On to `CCCCCCCCCCCCCCCCC(C(=O)O)C(O)(CC(=O)O)C(=O)O` (stereo not given), for which the call in test [1], in test [2], in test [5] and in test [8] was inactive. Further, the half-maximal activity concentration (AC50) is 42.3 µM (active) in test [3], 41.2 µM (active) in test [4], 38.7 µM (active) in test [6] and 34.3 µM (active) in test [7].

For the compound `CCOc1cc([N+](=O)[O-])c(OCC)cc1N1CCOCC1`, the compound was called inactive in test [1], in test [2], in test [3], in test [4], in test [5] and in test [6]. Further, the compound was called inactive in test [7] and in test [8].

As to `O=C(O)c1cc(N=Nc2ccc([N+](=O)[O-])cc2)ccc1O`, the AC50 is 84.1 µM (active) in test [1], 45.4 µM (active) in test [3] and 29.6 µM (active) in test [5]. For the same compound, the result in test [2], in test [4], in test [6], in test [7] and in test [8] was inactive.

For the compound `CCCCCCCCOc1ccccc1C(=O)Nc1ccc(C(=O)OCC[N+](C)(CC)CC)cc1`, the AC50 in test [1] is 28.9 µM (active); in test [3], 30.5 µM (active); in test [5], 19 µM (active); in test [7] it was 32.8 µM (active). The result in test [2], in test [4], in test [6] and in test [8] was inactive.

For the compound `O=C(O)Cc1cn(-c2ccccc2)nc1-c1ccc(Cl)cc1`, the compound was called inactive in test [1], in test [2], in test [3], in test [4], in test [5] and in test [6]. Besides, the call in test [7] and in test [8] was inactive.

`COc1cccc2c1[C@@H]1CN(CCCCn3c(=O)[nH]c4c(sc5ncc(-c6ccccc6)nc54)c3=O)C[C@@H]1CO2`: the figures for the AC50 in test [1] and in test [5] were 39.8 µM (active) and 43.3 µM (active), respectively. Further, the result in test [2], in test [3], in test [4], in test [6], in test [7] and in test [8] was inactive.

Consider `CO[C@H]1C[C@H](O[C@@H]2/C(C)=C/C[C@@H]3C[C@@H](C[C@]4(CC[C@H](C)[C@@H](C5CCCCC5)O4)O3)OC(=O)[C@@H]3C=C(C)/C(=N/O)[C@H]4OC/C(=C\C=C\[C@@H]2C)[C@]43O)O[C@@H](C)[C@@H]1O`, for which the compound was called inactive in test [1], in test [2], in test [3], in test [4], in test [6] and in test [7]. Besides, the outcome in test [8] was inactive. The concentration at half-maximal activity (AC50) in test [5] is 40.7 µM (active).

Consider `CN1CCN(CCCN2c3ccccc3Sc3ccc(Cl)cc32)CC1`, for which the AC50 in test [1] is 33.8 µM (active); in test [2] it was 43.7 µM (active); in test [3], 34.7 µM (active); in test [5], 38.3 µM (active); in test [6], 43.3 µM (active); in test [7] it was 34.4 µM (active). Further, in test [8], the AC50 is 43.7 µM (active). Also, the outcome in test [4] was inactive.

As to `CC(=O)O[C@H]1CC[C@@]2(C)C(=CC[C@H]3[C@@H]4CC[C@H](C(C)=O)[C@@]4(C)CC[C@@H]32)C1`, the call in test [1], in test [2], in test [3], in test [4], in test [5] and in test [6] was inactive. In addition, the compound was classed as inactive in test [7] and in test [8].

Consider `Cc1c(Cl)cccc1Nc1ncccc1C(=O)O`, for which the compound was called inactive in test [1], in test [2], in test [3], in test [4], in test [5] and in test [6]. Also, the call in test [7] and in test [8] was inactive.

Regarding `C#C[C@]1(O)CC[C@H]2[C@@H]3[C@H](C)CC4=C(CCC(=O)C4)[C@H]3CC[C@@]21C`, the result in test [1], in test [2], in test [3], in test [4], in test [5] and in test [6] was inactive. Moreover, the compound was called inactive in test [7] and in test [8].
